# Out of some 370,000 compounds screened, about 4,100 (1.1%) were called active.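 Rule for the calls: active = inhibition above the mean over all tested compounds plus 3 SD (cut at about 3.6% in these data); inactive = the rest.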 Shown is part of a subset that was picked to be rich in actives.
# Assay: relief of DAX-1 repression of SF-1 activity – cell-based, luminescence, SF-1 (NR5A1), full-length DAX-1, primary screen (AID 652010);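 note: 0% = DAX-1 cells with DMSO and 100% = cells lacking DAX-1 with DMSO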
# Details: HEK293T StAR-luciferase reporter, SF-1/DAX-1 repression relief; at 6.8 µM; stronger effect = higher value
row,SMILES,inhibition
1,O=C(CNC(=O)c1ccc2ccccc2c1)Nc1ncccc1O,1.3% (inactive)
2,CS(=O)(=O)N(CC(=O)N/N=C/c1ccccn1)c1ccc(Oc2ccccc2)cc1,-0.11% (inactive)
3,COc1ccc(CNS(=O)(=O)c2cc(Br)ccc2Br)cc1,-0.4% (inactive)
4,CN1CCN(C(=O)c2ccc(-c3ccc(Br)cc3)o2)CC1,4.56% (active)
5,CN(C)S(=O)(=O)c1cc(C(=O)Nc2ccn(C)n2)c(Cl)cc1Cl,-0.84% (inactive)
6,COC(=O)[C@]12C[C@H](CC(=O)NCc3ccc(C)o3)C(=O)N(CCC3=CCCCC3)C1=C[C@H](C(C)(C)C)O[C@@H]2C,-0.72% (inactive)
7,CN1CCN(C(=O)c2ccc(NC(=O)c3ccc(Br)o3)cc2)CC1,0.03% (inactive)
8,O=C(NN=CC=Cc1ccccc1)C(O)C(O)C(=O)NN=CC=Cc1ccccc1 (centres undefined),0.1% (inactive)
9,O=C(NCc1cccs1)C1CCCN(S(=O)(=O)c2ccc([N+](=O)[O-])cc2)C1 (centres undefined),-0.52% (inactive)
10,COc1cccc(N2CCN(CC(=O)N(C)Cc3ccc(F)cc3)CC2)c1,-0.23% (inactive)
11,CN1CCN(S(=O)(=O)c2ccc(NC(=O)C3CCCO3)cc2)CC1 (centres undefined),-0.58% (inactive)
12,CC(NC(=O)COC(=O)c1ccc2ccccc2n1)c1ccccc1 (centres undefined),0.44% (inactive)
13,CCC(CC)c1nnc(NC(=O)C2=COCCO2)s1,1.13% (inactive)
14,COc1ccc(NS(=O)(=O)c2ccc(C)c(C(=O)NCC(c3cccs3)N3CCOCC3)c2)cc1 (centres undefined),1.82% (inactive)
15,O=C(O)c1cccc(N=NN2CCCCCC2)c1,6.35% (active)
16,O=C(Nc1ccc2c(c1)CCC2)c1ccc(Br)s1,11.2% (active)
17,COC(=O)c1c(C(=O)OC)c2n(c1C)CCS2,0.03% (inactive)
18,N/C(=N\OC(=O)Cc1ccc([N+](=O)[O-])cc1)c1ccccn1,0.83% (inactive)
19,COC(=O)C1[C@H]2SC(C)(C)C(C(=O)OC)N2C(=O)N1Cc1nc2ccccc2s1 (some centres undefined),-0.17% (inactive)
20,O=C(NCCC1=CCCCC1)C1CCN(S(=O)(=O)c2ccc(Cl)s2)CC1,0.02% (inactive)

row,SMILES,inhibition
1,COCC(=O)N[C@@H]1C[C@@H]2O[C@@H](CO)CC[C@@H]2O[C@@H]1CCc1ccc(-c2ccccc2)cc1,-0.14% (inactive)
2,O=C(Nc1ccc(Cl)c(Cl)c1)c1ccccc1NC(=O)C1CC=CCC1C(=O)O (centres undefined),9.09% (active)
3,O=CN1CCN(C(=O)c2ccc(Br)o2)CC1,-0.07% (inactive)
4,COc1ccc(Nc2cc(=O)n(-c3ccccc3)c3c2c(=O)n(C)c(=O)n3C)cc1,0.33% (inactive)
5,O=C(Cn1c(=O)sc2ccccc21)Nc1ccc2c(c1)OCCO2,-1.14% (inactive)
6,COC(=O)C1=C(C(=O)OC)C2C=C(C(C)C)C1C(=O)C2(C)O (centres undefined),2.32% (inactive)
7,CN1C(=O)/C(=C/C=C2\SCCN2C)OC1=S,3.87% (active)
8,O=C(Nc1ccn(Cc2ccccc2)n1)c1n[nH]c([N+](=O)[O-])c1Cl,5.27% (active)
9,O=C(N/N=C\C1CC=CCC1)c1ccc(Br)o1 (centres undefined),8.53% (active)
10,Cc1cccc(-n2c(O)c(C=Nc3ccccc3N)c(=O)[nH]c2=O)c1,3.64% (active)
11,CCSc1nnc(NC(=O)c2ccc(C)cc2)s1,5.52% (active)
12,O=C(Nc1ccc(-n2ccnc2P(=O)(O)c2ccccc2)cc1)c1ccccc1Br,0.24% (inactive)
13,CC(C)(C)OC(=O)NCCc1ccccc1/C=C/S(=O)(=O)NCc1ccc(F)cc1,-2.47% (inactive)
14,Cc1ccc(-n2c(SCC(=O)Nc3ccc(S(=O)(=O)Nc4nccs4)cc3)nnc2-c2ccncc2)cc1,-0.77% (inactive)
15,COc1cccc(NC(=O)CCc2nnc3ccc(N4CCC(C)CC4)nn23)c1,-0.5% (inactive)
16,N#Cc1ccc(OC[C@@H](O)CN2CCC(C(O)(c3ccccc3)c3ccccc3)CC2)c(F)c1,-0.27% (inactive)
17,Cc1ccccc1OCC(=O)Nc1ccc(N2CCN(C(=O)C(C)C)CC2)c(Cl)c1,-2.45% (inactive)
18,Cc1ccc(NNC(=O)C2CCC2)cc1C,0.22% (inactive)
19,CCOc1cccc(C(=O)Nc2cnn(Cc3ccccc3)c2)c1,-0.67% (inactive)
20,COC(=O)Nc1nc2ccc(Sc3ccccc3)cc2[nH]1,0.19% (inactive)

row,SMILES,inhibition
1,CCN(CC(=O)Nc1ccc(C)c(S(=O)(=O)N(C)C)c1)Cc1ccccc1,0.23% (inactive)
2,O=C(NCCc1ccccc1)c1ccc(NC2=NC3CS(=O)(=O)CC3S2)cc1 (centres undefined),-0.02% (inactive)
3,Cc1ccc(S(=O)(=O)N2C[C@H]3n4c(=O)ccc(=O)n4C[C@H](OC(=O)NC4CCCC4)[C@@]3(O)C2)cc1,-0.77% (inactive)
4,O=C(NCCc1ccccc1)c1c[nH]c2ccc(F)cc2c1=O,-0.4% (inactive)
5,O=C(Nc1ccccc1)c1ccc2c(c1)OCCCO2,14.7% (active)
6,Cc1ccc(OCCCC(=O)Nc2ccc3c(c2)OCCO3)cc1,-0.75% (inactive)
7,CN1C(=O)c2cc(NS(C)(=O)=O)ccc2OC[C@@H]2O[C@@H](CC(=O)NCc3ccc(-c4ccccc4)cc3)CC[C@H]21,-0.35% (inactive)
8,CN(Cc1ccccc1Cl)C(=O)C1CCC(=O)N(CCc2cccc(F)c2)C1 (centres undefined),0.69% (inactive)
9,Nn1c(SCC(=O)N2c3ccccc3Sc3ccccc32)nnc1-c1n[nH]c2c1CCC2,-0.89% (inactive)
10,COc1ccc(N2CC(C(=O)NCCN3C(=O)S/C(=C\c4cccnc4)C3=O)CC2=O)c(OC)c1 (centres undefined),4.36% (active)
11,O=C(NC1CCC1)c1ccc(C#CC2CC2)cn1,3.08% (inactive)
12,O=C(NCCc1ccc(F)cc1)c1n[nH]c2ccccc12,1.23% (inactive)
13,Cc1ccc(-c2nc3ccccc3[nH]2)cc1N,6.54% (active)
14,O=C(Nc1cccc(F)c1)[C@@H]1CCCN1,-0.32% (inactive)
15,C#CCN([C@H](C(=O)OC)C(C)CC)S(=O)(=O)c1ccccc1Br (some centres undefined),-0.34% (inactive)
16,Cc1ccc(-c2nc3c(C)cc(Br)cn3c2Cc2ccccc2)cc1,-0.26% (inactive)
17,Cc1sc2nc(SCC(=O)c3ccc(O)c(O)c3)n(Cc3ccco3)c(=O)c2c1C,-0.17% (inactive)
18,O=C(N/N=C/c1sc(N2CCCCC2)nc1-c1cccs1)c1cccnc1,-1.84% (inactive)
19,COc1ccc(CCNC(=O)COC(=O)Cc2cccc(F)c2)cc1,2.2% (inactive)

# From PubChem BioAssay AID652010 (The Scripps Research Institute Molecular Screening Center, 2013)
